# Assay results reported in PubChem BioAssay AID434927 (Sanford-Burnham Center for Chemical Genomics, 2010).
# Activity calls are given as the source filed them.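 How the source made its calls: active means inhibition above about 23% in any of six single-dose repeats (limit read from the data); inactive means the rest.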
# Molecular target: Intestinal-type alkaline phosphatase (Homo sapiens) (UniProt P09923)
# Test: suppression of intestinal alkaline phosphatase activity – biochemical, luminescence, single concentration, uHTS hits, confirmation (AID 434927);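 further: plate controls were DMSO wells with enzyme for no effect and wells lacking enzyme for full effect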
# Details: purified human IAP, CDP-Star luminescence, 30 min; at 8.3 µM; stronger effect = higher value
# Intestinal-type alkaline phosphatase (Homo sapiens), sequence (P09923 whole entry, looked up): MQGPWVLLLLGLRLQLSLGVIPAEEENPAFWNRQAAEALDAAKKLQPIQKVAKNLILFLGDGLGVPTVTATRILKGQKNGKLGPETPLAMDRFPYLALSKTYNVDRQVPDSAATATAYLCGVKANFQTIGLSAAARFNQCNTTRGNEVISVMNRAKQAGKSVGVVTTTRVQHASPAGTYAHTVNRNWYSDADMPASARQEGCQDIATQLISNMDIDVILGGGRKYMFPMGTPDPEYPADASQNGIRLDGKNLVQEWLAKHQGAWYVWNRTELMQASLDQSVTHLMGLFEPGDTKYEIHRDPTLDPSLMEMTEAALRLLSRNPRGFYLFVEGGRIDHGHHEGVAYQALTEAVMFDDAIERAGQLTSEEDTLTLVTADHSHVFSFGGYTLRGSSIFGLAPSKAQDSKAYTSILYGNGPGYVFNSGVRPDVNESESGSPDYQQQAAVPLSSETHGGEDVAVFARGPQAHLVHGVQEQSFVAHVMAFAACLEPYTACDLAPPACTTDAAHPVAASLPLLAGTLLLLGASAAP
compound,measurement,value
COC(=O)Cn1cc(/C=C2\C(=O)NC(=O)N(c3ccccc3)C2=O)c2ccccc21,inhibition,33.9% (active)
